# Results as given in PubChem BioAssay AID1159580 (chemical genetic matrix, 2015).
# About 2,000 (36%) of roughly 5,500 compounds were called active. Another 18% or so got no clear call; they are omitted. The list shows a part of the results. A number with no mark means an inactive call. Rule as the data show it: active = normalized growth mostly below about 0.91 (no sharp cut-off); inconclusive = no clear call, values can overlap the other calls; inactive = mostly above about 0.92.
# Assay: chemical genetic growth profiling, strain panel (AID 1159580);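 also: tested at 20 µM; growth read once vehicle control cultures reached saturation at 30 °C; 1 = growth at the plate median or of vehicle wells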
# Conditions: S. cerevisiae deletion strains, growth OD
# [1] = locus YAL013W, strain DEP1, stronger effect = lower value
# [2] = locus YBR229C, strain ROT2, stronger effect = lower value
# [3] = locus YCL061C, strain MRC1, stronger effect = lower value
# [4] = locus YDL101C, strain DUN1, stronger effect = lower value
# [5] = locus YDL134C, strain PPH21, stronger effect = lower value
# [6] = locus YDR150W, strain NUM1, stronger effect = lower value
# [7] = locus YEL061C, strain CIN8, stronger effect = lower value
# [8] = locus YGR078C, strain PAC10, stronger effect = lower value
# [9] = locus YHR030C, strain SLT2, stronger effect = lower value
# [10] = locus YHR087W, strain rtc3, stronger effect = lower value
# [11] = locus YJR043C, strain POL32, stronger effect = lower value
# [12] = locus YJR075W, strain HOC1, stronger effect = lower value
# [13] = locus YKL190W, strain CNB1, stronger effect = lower value
# [14] = locus YLR039C, strain RIC1, stronger effect = lower value
# [15] = locus YLR058C, strain SHM2 (second series), stronger effect = lower value
# [16] = locus YLR085C, strain ARP6, stronger effect = lower value
# [17] = locus YLR262C, strain YPT6, stronger effect = lower value
# [18] = locus YML094W, strain GIM5, stronger effect = lower value
# [19] = locus YMR219W, strain ESC1, stronger effect = lower value
# [20] = locus YMR263W, strain SAP30, stronger effect = lower value
# [21] = locus YNL128W, strain TEP1, stronger effect = lower value
# [22] = locus YNL153C, strain GIM3, stronger effect = lower value
# [23] = locus YNL298W, strain CLA4 (second series), stronger effect = lower value
# [24] = locus YNL322C, strain KRE1, stronger effect = lower value
# [25] = locus YNR030W, strain Alg12, stronger effect = lower value
# [26] = locus YPL055C, strain LGE1, stronger effect = lower value
# [27] = locus YPL241C, strain CIN2, stronger effect = lower value
# [28] = locus YPR135W, strain CTF4, stronger effect = lower value
# [29] = locus YAR019C, strain CDC15, stronger effect = lower value
# [30] = locus YBL105C, strain PKC1, stronger effect = lower value
# [31] = locus YBR135W, strain CKS1, stronger effect = lower value
# [32] = locus YBR136W, strain MEC1, stronger effect = lower value
# [33] = locus YBR160W, strain CDC28, stronger effect = lower value
# [34] = locus YDL017W, strain CDC7, stronger effect = lower value
# [35] = locus YDL028C, strain MPS1, stronger effect = lower value
# [36] = locus YDL108W, strain KIN28, stronger effect = lower value
# [37] = locus YDL132W, strain cdc53, stronger effect = lower value
# [38] = locus YDL214C, strain PRR2, stronger effect = lower value
# [39] = locus YDR052C, strain DBF4, stronger effect = lower value
# [40] = locus YDR054C, strain cdc34, stronger effect = lower value
# [41] = locus YDR226W, strain ADK1, stronger effect = lower value
# [42] = locus YDR477W, strain SNF1, stronger effect = lower value
# [43] = locus YER123W, strain YCK3, stronger effect = lower value
# [44] = locus YER133W, strain GLC7, stronger effect = lower value
# [45] = locus YFL009W, strain cdc4, stronger effect = lower value
# [46] = locus YFL029C, strain CAK1, stronger effect = lower value
# [47] = locus YFR003C, strain YPI1, stronger effect = lower value
# [48] = locus YFR019W, strain FAB1, stronger effect = lower value
# [49] = locus YFR028C, strain CDC14, stronger effect = lower value
# [50] = locus YGR040W, strain KSS1, stronger effect = lower value
# [51] = locus YGR052W, strain FMP48, stronger effect = lower value
# [52] = locus YGR092W, strain DBF2, stronger effect = lower value
# [53] = locus YHR079C, strain IRE1, stronger effect = lower value
# [54] = locus YHR082C, strain KSP1, stronger effect = lower value
# [55] = locus YHR205W, strain SCH9, stronger effect = lower value
# [56] = locus YIL147C, strain SLN1, stronger effect = lower value
# [57] = locus YJL095W, strain BCK1, stronger effect = lower value
# [58] = locus YJL128C, strain PBS2, stronger effect = lower value
# [59] = locus YJL157C, strain FAR1, stronger effect = lower value
# [60] = locus YJR016C, strain ILV3, stronger effect = lower value
# [61] = locus YJR066W, strain TOR1 (second series), stronger effect = lower value
# [62] = locus YJR066W, strain TOR1, stronger effect = lower value
# [63] = locus YKL048C, strain ELM1, stronger effect = lower value
# [64] = locus YKL067W, strain YNK1, stronger effect = lower value
# [65] = locus YKL101W, strain HSL1, stronger effect = lower value
# [66] = locus YKL193C, strain SDS22, stronger effect = lower value
# [67] = locus YKL203C, strain TOR2, stronger effect = lower value
# [68] = locus YLR113W, strain HOG1, stronger effect = lower value
# [69] = locus YLR133W, strain CKI1, stronger effect = lower value
# [70] = locus YLR403W, strain SFP1, stronger effect = lower value
# [71] = locus YML070W, strain DAK1, stronger effect = lower value
# [72] = locus YMR001C, strain CDC5, stronger effect = lower value
# [73] = locus YMR205C, strain PFK2 (second series), stronger effect = lower value
# [74] = locus YMR277W, strain FCP1, stronger effect = lower value
# [75] = locus YNL006W, strain LST8, stronger effect = lower value
# [76] = locus YNL020C, strain ARK1, stronger effect = lower value
# [77] = locus YNL161W, strain CBK1, stronger effect = lower value
# [78] = locus YNL183C, strain NPR1, stronger effect = lower value
# [79] = locus YNL207W, strain RIO2, stronger effect = lower value
# [80] = locus YNL222W, strain SSU72, stronger effect = lower value
# [81] = locus YNL307C, strain MCK1 (second series), stronger effect = lower value
# [82] = locus YOL078W, strain AVO1, stronger effect = lower value
# [83] = locus YOL136C, strain PFK27, stronger effect = lower value
# [84] = locus YOR061W, strain CKA2, stronger effect = lower value
# [85] = locus YOR119C, strain RIO1, stronger effect = lower value
# [86] = locus YOR231W, strain MKK1, stronger effect = lower value
# [87] = locus YOR329C, strain SCD5, stronger effect = lower value
# [88] = locus YPL031C, strain PHO85, stronger effect = lower value
# [89] = locus YPL153C, strain RAD53, stronger effect = lower value
# [90] = locus YPL204W, strain HRR25, stronger effect = lower value
# [91] = locus YPL209C, strain IPL1, stronger effect = lower value
# [92] = locus YPL256C, strain CLN2, stronger effect = lower value
# [93] = locus YPR025C, strain CCL1, stronger effect = lower value
# [94] = locus YPR106W, strain ISR1, stronger effect = lower value
# [95] = locus YPR111W, strain DBF20, stronger effect = lower value
# [96] = strain NNK1, stronger effect = lower value
# [97] = strain TSCII, stronger effect = lower value
smiles,measurement,setting,value
COc1ccccc1C1CCN(c2ncnc3scc(-c4ccccc4)c23)CC1,normalized growth,[1],1
same,normalized growth,[2],1.01
same,normalized growth,[3],1
same,normalized growth,[4],1.04
same,normalized growth,[5],0.994
same,normalized growth,[6],1.05
same,normalized growth,[7],1
same,normalized growth,[8],1.01
same,normalized growth,"locus YGR229C, strain SMI1, stronger effect = lower value",1.01
same,normalized growth,[9],1.03
same,normalized growth,[10],0.976
same,normalized growth,[11],1.01
same,normalized growth,[12],1.01
same,normalized growth,[13],1
same,normalized growth,[14],1.02
same,normalized growth,[15],0.984
same,normalized growth,[16],1.03
same,normalized growth,[17],1.01
same,normalized growth,[18],0.992
same,normalized growth,[19],0.996
same,normalized growth,[20],1.02
same,normalized growth,[21],1.02
same,normalized growth,[22],1.01
same,normalized growth,[23],0.994
same,normalized growth,[24],0.992
same,normalized growth,[25],1
same,normalized growth,[26],0.987
same,normalized growth,[27],1.04
same,normalized growth,[28],1.02
Cc1csc2ncnc(N3CCN(C(=O)Nc4ccc(SC(F)(F)F)cc4)CC3)c12,normalized growth,[29],1.01
same,normalized growth,[30],0.991
same,normalized growth,[31],0.999
same,normalized growth,[32],1
same,normalized growth,[33],0.979
same,normalized growth,[34],0.982
same,normalized growth,[35],0.994
same,normalized growth,[4],1
same,normalized growth,[36],0.995
same,normalized growth,[37],1
same,normalized growth,[38],0.908
same,normalized growth,[39],0.988
same,normalized growth,[40],0.993
same,normalized growth,[41],1
same,normalized growth,[42],0.937
same,normalized growth,[43],0.902
same,normalized growth,[44],0.912
same,normalized growth,[45],1.01
same,normalized growth,[46],1
same,normalized growth,[47],1.01
same,normalized growth,[48],0.918
same,normalized growth,[49],0.994
same,normalized growth,[50],0.925
same,normalized growth,[51],0.963
same,normalized growth,[52],0.867
same,normalized growth,[9],0.818 (active)
same,normalized growth,[53],0.866
same,normalized growth,[54],0.947
same,normalized growth,[55],0.927
same,normalized growth,[56],0.987
same,normalized growth,[57],0.868
same,normalized growth,[58],0.972
same,normalized growth,[59],0.88
same,normalized growth,[60],0.994
same,normalized growth,[61],0.65
same,normalized growth,[62],0.915
same,normalized growth,[63],0.931
same,normalized growth,[64],0.915
same,normalized growth,[65],0.903
same,normalized growth,[66],1
same,normalized growth,[67],0.977
same,normalized growth,[68],0.806 (active)
same,normalized growth,[69],0.909
same,normalized growth,[70],0.905
same,normalized growth,[71],0.886
same,normalized growth,[72],0.999
same,normalized growth,[73],0.903
same,normalized growth,[74],1
same,normalized growth,[75],0.997
same,normalized growth,[76],0.898
same,normalized growth,[77],1
same,normalized growth,[78],0.895
same,normalized growth,[79],0.987
same,normalized growth,[80],1
same,normalized growth,[81],0.866
same,normalized growth,[82],0.996
same,normalized growth,[83],0.869
same,normalized growth,[84],0.864
same,normalized growth,[85],0.967
same,normalized growth,[86],0.825
same,normalized growth,[87],1
same,normalized growth,[88],0.915
same,normalized growth,[89],0.914
same,normalized growth,[90],0.9
same,normalized growth,[91],1
same,normalized growth,[92],0.845 (active)
same,normalized growth,[93],0.998
same,normalized growth,[94],0.988
same,normalized growth,[95],0.987
same,normalized growth,[96],0.993
same,normalized growth,[97],0.983
Cc1onc(-c2c(Cl)cccc2Cl)c1C(=O)N1CCN(c2ncnc3scc(-c4ccccc4)c23)CC1,normalized growth,[1],0.97
same,normalized growth,[2],1
same,normalized growth,[3],0.994
same,normalized growth,[4],0.979
same,normalized growth,[5],1
same,normalized growth,[6],0.94
same,normalized growth,[7],1.02
same,normalized growth,[8],1
same,normalized growth,[9],0.942
same,normalized growth,[10],1.01
same,normalized growth,[11],0.977
same,normalized growth,[12],0.997
same,normalized growth,[13],1.01
same,normalized growth,[14],0.937
same,normalized growth,[15],1.01
same,normalized growth,[16],1.01
same,normalized growth,[17],0.962
same,normalized growth,[18],1.01
same,normalized growth,[19],1.01
same,normalized growth,[20],0.967
same,normalized growth,[21],1.01
same,normalized growth,[22],0.999
same,normalized growth,[23],1.02
same,normalized growth,[24],1.01
same,normalized growth,[25],1.01
same,normalized growth,[26],1.02
same,normalized growth,[27],1.01
same,normalized growth,[28],0.923
Cc1csc2ncnc(N3CCN(C(=S)Nc4ccc(C(F)(F)F)cc4)CC3)c12,normalized growth,[29],0.995
same,normalized growth,[30],0.987
same,normalized growth,[31],0.985
same,normalized growth,[32],1
same,normalized growth,[33],0.998
same,normalized growth,[34],1
same,normalized growth,[35],0.996
same,normalized growth,[4],0.985
same,normalized growth,[36],0.993
same,normalized growth,[37],0.996
same,normalized growth,[38],0.945
same,normalized growth,[39],1
same,normalized growth,[40],0.965
same,normalized growth,[41],0.994
same,normalized growth,[42],0.999
same,normalized growth,[43],0.926
same,normalized growth,[44],0.964
same,normalized growth,[45],0.99
same,normalized growth,[46],0.983
same,normalized growth,[47],0.996
same,normalized growth,[48],0.958
same,normalized growth,[49],0.993
same,normalized growth,[50],0.978
same,normalized growth,[51],0.999
same,normalized growth,[52],0.922
same,normalized growth,[9],0.919
same,normalized growth,[53],0.982
same,normalized growth,[54],1.02
same,normalized growth,[55],0.908
same,normalized growth,[56],1.01
same,normalized growth,[57],0.938
same,normalized growth,[58],0.92
same,normalized growth,[59],0.942
same,normalized growth,[60],0.995
same,normalized growth,[61],0.908
same,normalized growth,[62],1.02
same,normalized growth,[63],0.979
same,normalized growth,[64],0.968
same,normalized growth,[65],0.959
same,normalized growth,[66],0.996
same,normalized growth,[67],1.01
same,normalized growth,[68],0.816 (active)
same,normalized growth,[69],0.95
same,normalized growth,[70],0.955
same,normalized growth,[71],0.94
same,normalized growth,[72],0.999
same,normalized growth,[73],0.954
same,normalized growth,[74],0.986
same,normalized growth,[75],0.989
same,normalized growth,[76],0.949
same,normalized growth,[77],0.997
same,normalized growth,[78],0.987
same,normalized growth,[79],0.991
same,normalized growth,[80],0.986
same,normalized growth,[81],0.958
same,normalized growth,[82],0.989
same,normalized growth,[83],0.933
same,normalized growth,[84],0.94
same,normalized growth,[85],1.01
same,normalized growth,[86],0.909
same,normalized growth,[87],0.998
same,normalized growth,[88],0.982
same,normalized growth,[89],0.932
same,normalized growth,[90],0.963
same,normalized growth,[91],0.977
same,normalized growth,[92],0.91
same,normalized growth,[93],0.984
same,normalized growth,[94],0.979
same,normalized growth,[95],0.978
same,normalized growth,[96],0.988
same,normalized growth,[97],1
